The values below come from the supplement of paper PMC7156485.

± gives the standard deviation of the averaged measurements.
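Also: TDF denotes transformed human dermal fibroblasts of mesenchymal origin.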

This test has as its system TDF. The test can be described thus: cell number relative to DMSO (% of DMSO); higher = more cells (less growth inhibition / toxicity). The settings on record: concentration: 10 µM; 24 h. The gist of the method: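 For HCC1569 and TDF cells, compounds at 10 µM were applied for 24 h at 37 °C in triplicate in 384-well plates. Cells were fixed in 3.7% formaldehyde, stained for H1.0 and with DAPI, and imaged at ×10 over six fields per well. The endpoint, H1.0 nuclear intensity or cell number, is shown as percent of the plate control using the median of replicates. Positional effects were smoothed for HCC1569 only.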
For `CC(C)=CCCC(C)=CCOc1ccc2ccc(=O)oc2c1` [Auraptene], the cell number amounted to 103.
Turning to `CN(C)CCOc1ccc(-c2nc(=c3ccc4c(c3)CCC=4N=O)c(=C3C=CNC=C3)[nH]2)cc1`, the cell number was determined as 49.
For `CC1=C(C(=O)O)N2C(=O)C(NC(=O)C(N)C3=CCC=CC3)C2SC1` (centres undefined) [Cephadrine], the cell number came out at 101.
As for `CCC=CCC=CCC=CCCCCCCCCCCCC(=O)O` [Docosatrienoic acid], the cell number stood at 97.7 ± 10.
Under `CCCCCC(=O)C=CC1C(O)CC(O)C1CC=CCCCC(=O)O` (centres undefined) [15-keto-prostaglandin F2a] stands 108.
Take `O=c1c(O)c(-c2ccccc2)oc2cc(O)cc(O)c12` [Galangine]: the cell number amounted to 91.3.
Take `CN(C)c1nc(N)c(C(=O)N=C(N)N)nc1Cl.Cl` [5-(N,N-Dimethyl)amiloride hydrochloride]: the cell number turned out to be 89.7.
With `N[C@@H](Cc1ccc(O)c(O)c1)C(=O)O` [L-3,4-Dihydroxyphenylalanine] the figure was 105.
`CC(C=CC1=C(C)CCCC1(C)C)=CC=CC(C)=CC(=O)O` [13-cis-retinoic acid]: the cell number amounted to 100.
With `CCCCCCCCCCCCCCCC(=O)OCC(O)C1OC(=O)C(O)=C1O` (centres undefined) [Ascorbyl palmitate] the figure was 105; with `NC(=O)CC[C@H](N)C(=O)O` [L-Glutamine], 112; with `CC1(C)CCC(NC(=O)C(N)CCC(=O)O)CC1` (centres undefined), 111.
In the case of `C[N+](C)(C)CCOC(=O)CCC(=O)OCC[N+](C)(C)C.O.O.[Cl-].[Cl-]`, the cell number was 104.
In the case of `C[N+](C)(C)CCCCCC[N+](C)(C)C.[Br-].[Br-]` [Hexamethonium bromide], the cell number was 103.
